Only some compounds are listed: those with a hit (about 0.99% of all), similar ones and a draw of the others.
NS1 function inh = influenza NS1 inhibition | Potency, µM (doses to about 46.1 µM) | 0.4% of 270,000 active | AID 2326; calls by dose curve; also: actives are rising curves; nearly all actives have a fitted effect of over 50% in size
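Read-out: OD600 growth recovery of NS1-expressing budding yeast. Cells grown overnight at 30C in -URA glucose medium, washed, resuspended and diluted 1:100 in 2% galactose assay medium, pH 6.0. Same strain lacking NS1 served as positive control.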
SARS PLpro yeast-1 = blocks SARS-CoV papain-like protease in a yeast assay | S. cerevisiae expressing SARS-CoV PLpro, growth rescue | Potency, µM (doses to about 32.9 µM), most hits filed as activators | 0.19% of 330,000 active; calls by dose curve; also: nearly all actives have a fitted effect of over 55% in size
AMA1-RON2 inh = inhibitors of Plasmodium falciparum AMA1-RON2 interaction | AlphaScreen AMA1-biotinylated RON2 peptide binding | Potency, µM (series often up to 58.2 µM), hits mostly inhibitors | 0.2% of 360,000 active | AID 720542; also: nearly all actives have a fitted effect of over 45% in size
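AMA1 (3D7) with his tag at 25 nM final met compounds first, then biotinylated RON2 peptide at 25 nM; detection used donor plus acceptor beads, 10 µg/mL apiece, read by AlphaScreen after 30 min at room temperature.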
AmpC inh no detg = AmpC beta-lactamase inhibition without detergent; Potency, µM (series often up to 57.1 µM), usual class: inhibitors; 0.52% of 330,000 active; AmpC nitrocefin hydrolysis, absorbance 480 nm, 0.0001% Triton; P00811; also: nearly all actives have a fitted effect of over 20% in size
Target sequence (P00811 whole entry, looked up): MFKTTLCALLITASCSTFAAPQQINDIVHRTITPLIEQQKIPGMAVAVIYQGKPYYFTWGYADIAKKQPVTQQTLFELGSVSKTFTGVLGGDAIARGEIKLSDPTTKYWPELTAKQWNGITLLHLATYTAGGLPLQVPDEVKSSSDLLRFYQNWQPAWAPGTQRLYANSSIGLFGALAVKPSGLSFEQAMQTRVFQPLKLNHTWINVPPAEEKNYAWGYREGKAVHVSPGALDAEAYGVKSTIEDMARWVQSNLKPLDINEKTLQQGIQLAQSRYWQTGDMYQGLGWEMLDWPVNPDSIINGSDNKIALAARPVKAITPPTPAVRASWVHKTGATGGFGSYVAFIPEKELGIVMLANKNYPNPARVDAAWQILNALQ
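AmpC (5.3 nM in the dispensed reagent) in 20 mM phosphate pH 7.0 with 0.01% (detergent screen) or 0.0001% Triton X-100 was preincubated with compounds for 15 min at room temperature. Nitrocefin was then added from an 800 uM solution, and hydrolysis was followed at 480 nm.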
AmpC detergent = blocks E. coli AmpC beta-lactamase in detergent assay; Potency, µM (highest dose often 114 µM), actives largely listed as inhibitors; 0.041% of 370,000 active; AmpC hydrolysis of nitrocefin, absorbance 480 nm, 0.01% Triton; P00811; also: nearly all actives have a fitted effect of over 25% in size
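20 mM phosphate pH 7.0 + 0.01% (detergent screen) or 0.0001% Triton X-100; 5.3 nM AmpC reagent; cpd preinc 15 min RT; nitrocefin (800 uM stock) to start; A480 q20 s × 4 min; Activity was normalised to no-enzyme and no-compound control wells.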
SARS PLpro yeast-2 = Inhibits SARS-CoV PLP in yeast, hit validation; calls only; yeast expressing SARS-CoV PLpro, growth phenotype rescue; shares compounds with SARS PLpro yeast-1; 19% of 1,000 active; call rule not given here
Each line names hits and unclear results; the compound was inactive in the other large screens (follow-up assays come after a bar, where shown). Unless noted, calls follow the shape of the dose curve; as a rule, active = well fitted curve in the direction sought with a large enough effect; inconclusive = small, poorly fitted or top-dose-only effect, or another doubt; inactive = no such curve, though single readings can be large; an effect the other way counts as inactive or inconclusive.

CCCCC(=O)NC(c1ccc(N(CC)CC)cc1)c1ccc2cccnc2c1O (stereo not given)	SARS PLpro yeast-1 3.98µM | SARS PLpro yeast-2 inconclusive
CCC1CCCCN1C(=O)CSc1n[nH]c(-c2ccccc2Cl)n1 (stereo not given)	none (no result: NS1 function inh, SARS PLpro yeast-1, AMA1-RON2 inh, AmpC inh no detg)
CCCC(=O)NC(c1ccc(C)cc1)c1ccc2cccnc2c1O (stereo not given)	SARS PLpro yeast-1 inconclusive | SARS PLpro yeast-2 active
O=S(=O)(Nc1ccc(O)c(Sc2nc3ccccc3s2)c1)c1cc(Cl)ccc1Cl	none (no result: NS1 function inh, SARS PLpro yeast-1, AMA1-RON2 inh, AmpC inh no detg)
CCN(CC)CCCNC(=O)c1ccc2c(c1)sc1nc(-c3ccc(C)cc3)cn12	none (no result: NS1 function inh, SARS PLpro yeast-1, AMA1-RON2 inh, AmpC inh no detg)
Cc1cccc(OCC(=O)Nc2ccc(S(=O)(=O)N3CCN(C)CC3)cc2)c1	SARS PLpro yeast-1 3.55µM, AmpC detergent inconclusive | SARS PLpro yeast-2 inactive
NS(=O)(=O)c1cccc(NC(=O)CCSc2ccccc2Cl)c1	SARS PLpro yeast-1 inconclusive, AmpC detergent inconclusive | SARS PLpro yeast-2 inactive
COc1cc(NC(=O)CN2C(=O)NC(C)(CCC(C)C)C2=O)cc(OC)c1 (stereo not given)	AmpC detergent inconclusive
O=C(C[n+]1cccc(C(=O)Nc2ccccc2)c1)c1ccc(Cl)cc1	none (no result: NS1 function inh, SARS PLpro yeast-1, AmpC inh no detg, AmpC detergent)
O=C(NCC(c1ccc2c(c1)OCO2)N1CCN(c2ccccc2)CC1)c1ccc(F)c(F)c1 (stereo not given)	none (no result: NS1 function inh, SARS PLpro yeast-1, AMA1-RON2 inh, AmpC inh no detg)
Cn1c(C(=O)N2CCN(Cc3ccccc3)CC2)cc2c(=O)n(C)c3ccccc3c21	none
CCOC(=O)N1CCN(C(=O)CCS(=O)(=O)c2cc3c(cc2Cl)NC(=O)CO3)CC1	SARS PLpro yeast-1 inconclusive | SARS PLpro yeast-2 inactive
O=C(c1ccccc1)c1ccc(C(=O)N2CCOCC2)cc1	none
Cc1ccc(-n2nc3c(N4CCC(C(=O)NCc5ccc(C)o5)CC4)nnc(C)c3c2C)cc1	SARS PLpro yeast-1 inconclusive | SARS PLpro yeast-2 inactive
Cc1ccc(C)c(N(CC(=O)NC2CCCCC2)C(=O)c2snc(C(N)=O)c2N)c1	none
O=C(c1ccc(NC(=S)NCc2ccco2)cc1)N1CCCCC1	SARS PLpro yeast-1 inconclusive (no result: NS1 function inh) | SARS PLpro yeast-2 inactive
O=C(c1ccccc1)N1CCN(C(=O)N2CCOCC2)CC1	SARS PLpro yeast-1 inconclusive | SARS PLpro yeast-2 inactive
COc1cc(CNCc2ccccn2)ccc1OCc1ccc(Cl)cc1	SARS PLpro yeast-1 inconclusive | SARS PLpro yeast-2 inactive
Cc1cc2c(cc1S(=O)(=O)N1CCN(c3ccc(Cl)cc3)CC1)OCCN2C	SARS PLpro yeast-1 0.891µM, AMA1-RON2 inh inconclusive | SARS PLpro yeast-2 inactive
Cc1cc(C)cc(NC(=O)C(=O)NCc2ccccn2)c1	SARS PLpro yeast-1 inconclusive, AmpC detergent inconclusive | SARS PLpro yeast-2 inactive
CCCC(=O)NC(c1ccc2c(c1)OCO2)c1cc(Cl)c2cccnc2c1O (stereo not given)	SARS PLpro yeast-1 2.82µM, AmpC detergent inconclusive | SARS PLpro yeast-2 inactive
Cc1ccccc1NC(=O)Cc1nc(COC(=O)c2cccc(O)c2)cs1	none (no result: NS1 function inh)
COCCNC(=S)NC(=O)CC12CC3CC(CC(C3)C1)C2	SARS PLpro yeast-1 inconclusive | SARS PLpro yeast-2 active
COc1ccc(-n2c(O)c(/C=N/NS(=O)(=O)c3cc(C)ccc3C)c3ccccc3c2=O)cc1OC	none
COc1ccc(-c2nc(CCNC(=O)c3ccccc3)cs2)cc1OC	none (no result: NS1 function inh, SARS PLpro yeast-1, AMA1-RON2 inh, AmpC inh no detg)
COc1ccc(-n2c(=O)c3ccc(C(=O)NCc4ccc(C)cc4)cc3n(Cc3cccc(Cl)c3)c2=O)cc1	none (no result: NS1 function inh, SARS PLpro yeast-1, AMA1-RON2 inh, AmpC inh no detg)
CC(=O)O[C@@H]1[C@@]2(C)O[C@H]2CC[C@]23O[C@H]2[C@H](OC3=O)C2=C(C)C(=O)O[C@@]21O	SARS PLpro yeast-1 inconclusive | SARS PLpro yeast-2 inactive
CC(=O)NCCC(=O)Nc1nc(-c2ccc3ccccc3c2)cs1	SARS PLpro yeast-1 inconclusive | SARS PLpro yeast-2 inactive
COc1cc(C(=O)NC(=S)NNC(=O)c2cnccn2)cc(OC)c1OC	SARS PLpro yeast-1 inconclusive | SARS PLpro yeast-2 inactive
Cc1cc(C(=O)NNC(=O)c2ccc(S(=O)(=O)N(C)C)cc2)c(C)o1	SARS PLpro yeast-1 2.51µM, AmpC detergent inconclusive | SARS PLpro yeast-2 inactive
CC(Oc1ccc(F)cc1)C(=O)NCC1(N(C)C)CCCCC1 (stereo not given)	none (no result: NS1 function inh, SARS PLpro yeast-1, AMA1-RON2 inh, AmpC inh no detg)
CCc1ccccc1NC(=O)Nc1c[nH]c(=O)[nH]c1=O	none (no result: NS1 function inh, SARS PLpro yeast-1, AMA1-RON2 inh, AmpC inh no detg)
CCC(=O)N(C)CCc1cc2c(c(OC)c1/C=N/NC(=O)c1ccccc1O)OCO2	SARS PLpro yeast-1 inconclusive | SARS PLpro yeast-2 active

Assay outcomes: PubChem BioAssay, National Center for Advancing Translational Sciences (NCATS)
